PubChem BioAssay (NCI)
Where “and” joins values, the source holds several entries; their conditions need not be identical. Equal entries are not always repeated. Compounds without any hit were thinned out: in the full panel of roughly 83,000, 20% have a hit.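 In brief: 96-well plates, 48 h treatment, single concentration, percent growth endpoint.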 Calls of active or inactive are those of the source. How the source made its calls: active means growth percent below 10; inactive means the rest.

Experiments:
Test in all cases: NCI-60 one-dose screen, 48 h (100 = growth as untreated, 0 = no growth, -100 = all killed)
Details in all cases: 10 µM unless noted
[1] = system: HCT-15 colon
[2] = system: HT29 colon
[3] = system: SNB-75 CNS
[4] = system: SNB-19 CNS
[5] = system: U251 CNS
[6] = system: PC-3 prostate
[7] = system: SK-MEL-5 melanoma
[8] = system: UACC-62 melanoma
[9] = system: LOX IMVI melanoma
[10] = system: SK-MEL-28 melanoma

Measured: growth

O[C@H]1[C@H]2c3cc4c(cc3CN3CCC(=C[C@@H]1O)[C@H]23)OCO4
inactive: [1] 21.6% | [2] 18.5% | [3] 23% | [4] 28.9% | [5] 22.5% | [6] 34.2% | [7] 14.2% | [8] 62% | [10] 20.7%
active: [9] 0.731%

O=C1c2ccccc2C(=O)c2sc(Nc3ccc(Cl)cc3)nc21
active: [1] -68.7% | [5] 4.35% | [6] 2.24% | [9] -85.8% | [10] -9.35%
inactive: [2] 92.5% | [3] 33.1% | [4] 79.5% | [8] 18.4%

Cc1cc(N)c2ccccc2[n+]1CCCCCCCCCC[n+]1c(C)cc(N)c2ccccc21
8% (active) and 14.1% (inactive): [6]
21.3% (inactive) and -8.96% (active): [3]
-51.1% (active) and 15.5% (inactive): [5]
-73% (active) and 37.4% (inactive): [9]
active: [2] 2.09% and -13.8% | [8] -66.5% and 1.93% | [10] -26.4%
inactive: [1] 26.2% and 42.4% | [4] 21.3% and 12.5%

CC1OC(OC2C(OC3CCC4(C)C(CCC5(C)C4CC=C4C6CC(C)(C)CCC6(CO)C(O)CC45C)C3(C)C)OC(C(=O)O)C(OC3OC(COC4OC(CO)C(O)C(O)C4O)C(O)C(O)C3O)C2O)C(O)C(O)C1O (stereo not drawn)
active: [1] -47.8% | [2] -44.6% | [4] -87.6% | [5] -80.4% | [6] -74.3% | [7] -94.3% | [8] -69.7% | [9] -69.9% | [10] -79%

O=C(CC1(O)C(=O)Nc2c(Cl)ccc(Cl)c21)c1ccc(Cl)cc1Cl (stereo not drawn)
inactive: [1] 101% | [2] 90.3% | [4] 107% | [5] 96.4% | [6] 81% | [8] 97.8% | [9] 100% | [10] 109%

Cn1c2ccccc2c2nnc(N/N=C/c3ccccn3)nc21
inactive: [1] 27.6% | [2] 37% | [4] 26.1% | [5] 14.2% | [6] 28.4% | [10] 18.5%
active: [7] -44.1% | [8] -6.2% | [9] 1.32%

COc1ccc(N=N/N=c2\sc3cc(OC)ccc3n2C)cc1
inactive: [1] 98.9% | [2] 78.9% | [4] 98% | [5] 77.7% | [6] 77.9% | [7] 84.6% | [8] 83.1% | [9] 105% | [10] 94%

CC(=O)ON=C1C=CC(=C(C#N)c2ccccc2)C=C1
active: [1] 8.51% | [6] -1.95% | [9] 5.8%
inactive: [2] 82.2% | [4] 82.5% | [5] 22.9% | [7] 48.1% | [8] 26.1% | [10] 55.5%

CC(=O)Nc1cccc2cc(O)ccc12
inactive: [1] 112% and 107% and 99.9% | [2] 115% and 107% and 95.8% | [4] 106% and 94.8% | [5] 108% and 102% and 101% | [6] 104% and 96.3% and 80.3% | [8] 96.3% and 90.9% and 96.9% | [9] 104% and 106% | [10] 110% and 111% and 104%

O=C(Nc1ccc(F)cc1)ON=C1CCCCC1
inactive: [1] 97% [100 µM] | [2] 103% [100 µM] | [4] 94% [100 µM] | [5] 102% [100 µM] | [6] 89.5% [100 µM] | [8] 54.5% [100 µM] | [9] 88.2% [100 µM] | [10] 108% [100 µM]

O=C1c2ccccc2C(=O)N1c1ccccc1
inactive: [1] 105% | [2] 104% | [4] 105% | [5] 93.1% | [6] 101% | [8] 92% | [9] 104% | [10] 115%

Cc1ccc2nc(C[n+]3ccc4ccccc4c3)ccc2c1
inactive: [1] 99% | [2] 37.3% | [4] 46.5% | [5] 42.1% | [6] 38.5% | [8] 69.8% | [9] 68.4% | [10] 63.5%
active: [7] -31.1%

Cc1ccc(N=C=C(c2ccccc2)c2ccccc2)cc1
inactive: [1] 67.6% | [2] 97.6% | [4] 85.2% | [5] 81.5% | [6] 66.9% | [8] 84.6% | [10] 106%
active: [9] 5.05%

O=C(Oc1cccc2cccnc12)c1ccccc1
inactive: [1] 77.6% and 101% | [2] 87.1% and 99.8% | [4] 93.7% and 108% | [5] 82.8% and 113% | [6] 81.1% and 93.8% | [7] 105% and 100% | [8] 97.6% and 106% | [9] 70% and 100% | [10] 82.4% and 103%

N#CSCc1ccc(Cl)c(CSC#N)c1
active: [2] 6.14%
inactive: [1] 18% | [4] 61.5% | [5] 61% | [6] 25.5% | [7] 19.8% | [8] 57.3% | [9] 19.9% | [10] 68.6%

Cc1ccc(NS(=O)(=O)c2ccc(C)cc2)cc1
inactive: [1] 101% and 104% | [2] 101% and 90.4% | [4] 106% and 102% | [5] 96.9% and 86.6% | [6] 97.7% and 94% | [7] 97.8% and 95.3% | [8] 91% and 99.2% | [9] 99.2% and 96% | [10] 116% and 110%

NC(=S)N/N=C/c1ccc(Cl)s1
inactive: [1] 101% | [2] 108% | [4] 101% | [5] 101% | [6] 101% | [7] 97.2% | [8] 101% | [9] 101% | [10] 108%

NC(N)=N/N=C/c1ccc([N+](=O)[O-])o1
inactive: [1] 68.1% | [2] 33.2% | [4] 99.9% | [5] 80.8% | [6] 90% | [7] 90.4% | [8] 92.9% | [9] 82.1% | [10] 114%

C[N+](C)=c1ccc2nc3c(cc(NCCCNc4cc5oc6cc(=[N+](C)C)ccc-6nc5c5ccccc45)c4ccccc43)oc-2c1
active: [1] -29.2% | [2] -32.5% | [4] -24.6% | [5] -20.1% | [6] 6.83% | [7] -96.3% | [9] -45.5%
inactive: [8] 43.3% | [10] 64.8%

Oc1c(Br)cc(Cl)cc1C(c1cc(Cl)cc(Br)c1O)C(Cl)(Cl)Cl
inactive: [1] 17.2% | [2] 10.1% | [4] 24.7% | [5] 15.2% | [8] 13.3% | [9] 34.3% | [10] 38.1%
active: [6] 1.63% | [7] -64.6%

COc1ccc2nc3cc(Cl)ccc3c(NCCNc3c4ccc(Cl)cc4nc4ccc(OC)cc34)c2c1
active: [1] -65.9% | [2] -65.7% | [4] -87.7% | [5] -84% | [6] -63% | [7] -96.5% | [8] -88.4% | [9] -84.9% | [10] -86.4%

O=C(Nc1cccc(Br)c1)Oc1ccc(Cl)c2cccnc12
inactive: [1] 10.9% [100 µM] | [2] 70.5% [100 µM] | [4] 27.8% [100 µM] | [5] 20.2% [100 µM] | [6] 20.2% [100 µM] | [10] 25% [100 µM]
active: [7] 9.3% [100 µM] | [8] -30.4% [100 µM] | [9] 4.16% [100 µM]

COC(=O)c1nc(=S)[nH]c(C(=O)OC)c1C(=O)c1ccc2ccccc2c1
inactive: [1] 99.2% | [2] 112% | [4] 94.7% | [5] 97.6% | [6] 93.5% | [7] 98.9% | [8] 89.4% | [9] 94.7% | [10] 106%

Cn1c2c(c3ccccc31)CCN1C[C@@H]3CCCC[C@H]3C[C@@H]21
active: [1] 9.14% | [2] 1.8%
inactive: [4] 18.3% | [5] 19.8% | [6] 23% | [8] 18.4% | [9] 15.6% | [10] 31.1%

CN(C)c1ccc(N=Nc2cccc3ccccc23)cc1
inactive: [1] 93.1% | [2] 93.5% | [4] 100% | [5] 88.6% | [6] 75.9% | [7] 93.9% | [8] 84.2% | [9] 96.3% | [10] 103%

Cc1ccnc2c1ccc1c(C)ccnc12
active: [5] 7.48% | [8] 2.66% | [9] 2.99%
inactive: [1] 20.9% | [2] 17.7% | [4] 21.9% | [6] 22% | [10] 20.7%
